uPA generation: cell surface uPA generation inhibition | cell surface uPA generation assay, qHTS | Potency, µM (series often up to 38.3 µM), for inactives: top-dose activity change, negative = inhibition, hits mostly inhibitors | 330,000 compounds, 0.31% hits | AID 540303; active = well fitted inhibition curve with a large enough effect; inconclusive = small, poorly fitted or top-dose-only effect; inactive = no such curve, though single readings can be large or run the other way; tested in mouse RAW 264.7 cells; note: potency is the fitted concentration of half-maximal effect; % is set by controls: 0 for no effect and ±100 for the full control effect; nearly all actives have a fitted effect of over 55% in size
Integrin act MD: activators of alpha7 integrin expression for muscular dystrophy; AID 624291; Potency, µM (series often up to 38.3 µM), inactives show top-dose activation, most hits filed as activators; 350,000 compounds, 0.064% hits; alpha7betagal myoblasts, beta-gal FDG fluorescence, 48 h;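 note: potency is the fitted concentration of half-maximal effect; 100% = response of the positive control SU9516; nearly all actives have a fitted effect of over 60% in size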
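alpha7betagal+/- myoblasts (passage 13, 250/well) treated 48 h at 37C with compounds at 1:260 dilution of DMSO stock. Lysed, then beta-galactosidase activity read as FDG fluorescence (ex 480/em 540) after 30 min, with pre-read for autofluorescence.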
IL2 activator: activates IL-2 in a cell-based reporter assay; IL-2 activation reporter assay, cell-based qHTS; stimulated with anti-CD3/CD4/CD28 beads; in transgenic mouse T cells; activation, % (series mostly up to about 46 µM); 360,000 compounds, 0.065% hits; AID 652025; in the data active = activation above about 50%; inconclusive = mostly about 30% to 49%; note: 0% is about no effect
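Quantitative HTS in unstimulated transgenic mouse T cells, with memory T cells as non-tolerant control and PMA/ionomycin as tolerance-bypass control. Compound pretreatment lasted 60 minutes before 18 h bead stimulation; EGFP/DsRed fluorescence read.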
Nrf2 activator: activates Nrf2 signaling | 410,000 compounds, 0.31% hits | Potency, µM (series often up to 46.1 µM), for the others: at the top dose activation, usual class: activators | AREc32 ARE-luciferase reporter (MCF7-derived line), luminescence, 24 h | AID 624171; note: potency is the fitted concentration of half-maximal effect; % of control where 0% means no effect; nearly all actives have a fitted effect of over 65% in size
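Luminescent ARE reporter assay in AREc32_Fluc cells: overnight plating at 37 deg C, 24 hr compound incubation, Steady-Glo added, 30 min RT before reading.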
12-LOX inh: inhibitors of human 12S-lipoxygenase ALOX12 | 580,000 compounds, 1.1% hits | Potency, µM (titrated, usually from 108 µM), without a hit: at the top dose activity change, negative = inhibition, actives largely listed as inhibitors | AID 1671190 | purified 12hLO, xylenol orange hydroperoxide absorbance; note: potency is the fitted concentration of half-maximal effect; % is set by controls: 0 for no effect and ±100 for the full control effect
Target sequence (P18054 whole entry, looked up): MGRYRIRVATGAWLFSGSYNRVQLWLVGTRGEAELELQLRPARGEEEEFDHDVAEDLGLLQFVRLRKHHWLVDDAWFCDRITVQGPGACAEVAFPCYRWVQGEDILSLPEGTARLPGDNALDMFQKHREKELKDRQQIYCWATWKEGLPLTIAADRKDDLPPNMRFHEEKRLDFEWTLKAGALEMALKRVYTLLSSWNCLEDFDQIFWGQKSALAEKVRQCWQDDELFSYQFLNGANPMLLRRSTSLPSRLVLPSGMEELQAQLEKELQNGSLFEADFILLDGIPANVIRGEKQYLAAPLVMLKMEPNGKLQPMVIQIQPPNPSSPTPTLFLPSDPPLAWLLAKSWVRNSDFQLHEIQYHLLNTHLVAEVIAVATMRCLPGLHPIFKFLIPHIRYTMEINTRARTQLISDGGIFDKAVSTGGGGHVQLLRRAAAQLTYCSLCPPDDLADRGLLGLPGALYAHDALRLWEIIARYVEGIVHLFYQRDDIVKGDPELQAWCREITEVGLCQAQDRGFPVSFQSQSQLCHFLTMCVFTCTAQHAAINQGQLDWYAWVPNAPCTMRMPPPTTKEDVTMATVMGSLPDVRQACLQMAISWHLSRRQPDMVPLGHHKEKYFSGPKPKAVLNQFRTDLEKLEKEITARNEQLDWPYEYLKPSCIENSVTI
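Purified human 12hLO at 150 nM in 25 mM Hepes, 0.01% Triton X-100, pH 7.0, preincubated 15 min at room temperature with compound. Reaction started with 40 uM arachidonic acid, 30 min at room temperature. Hydroperoxide measured by Fe-xylenol orange, 573/405 nm absorbance ratio.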
Numbers without * were called inactive; [ ] = another dose, or the depositor's remark. The list is not random: actives were taken first. Their share in the collection is about 1.5%. Unless noted, calls come from the whole dose curve; as a rule, active = well fitted curve in the direction sought with a large enough effect; inconclusive = small, poorly fitted or top-dose-only effect, or another doubt; inactive = no such curve, though single readings can be large; an effect the other way counts as inactive or inconclusive.

`C/C(=N\NC(=S)Nc1ccccc1C)c1cc2ccccc2o1` gave uPA generation 6.3%, Integrin act MD 18.6%, IL2 activator 0.1, Nrf2 activator 3.6% and 12-LOX inh 20µM*.
For O=C(Cn1cccc1-c1nc(-c2ccc3c(c2)OCO3)no1)NCc1ccc(F)cc1 the results were 12-LOX inh -6.8%.
CCOC(=O)c1nn(-c2ccc(C)cc2)c(=O)c2c(N)scc12 was read as uPA generation -7.0%, Integrin act MD -21.9%, IL2 activator 0.0, Nrf2 activator 0.3% and 12-LOX inh 25.1µM*.
Cn1c(=O)c2[nH]c(=S)n(Cc3ccccc3)c2n(C)c1=O was read as uPA generation 4.3%, Integrin act MD -17.4%, IL2 activator 0.0, Nrf2 activator -0.3% and 12-LOX inh inconclusive.
Cc1cccc[n+]1CC(=O)N1c2ccccc2Sc2ccccc21 was read as uPA generation -1.7%, Integrin act MD 0.0%, IL2 activator -1.2, Nrf2 activator -0.3% and 12-LOX inh -8.4%.
For CCOc1ccc(-n2c(C)cc(/C=C3/C(=N)N4C(=NC3=O)SN=C4S(C)(=O)=O)c2C)cc1 the results were uPA generation -8.0%, Integrin act MD 8.3%, IL2 activator 0.6, Nrf2 activator -0.5% and 12-LOX inh 35.5µM*.
Cc1cccc(C(=O)NC(C)c2cccs2)c1I (configuration not stated) was read as 12-LOX inh 23.9%.
`COC(=O)C1=C(O)/C(=C\c2ccc(CNS(=O)(=O)c3ccccc3)o2)N=C1C` gave uPA generation -1.9%, Integrin act MD 28.6%, IL2 activator 3.4, Nrf2 activator 2.1% and 12-LOX inh inconclusive.
`C/C(=N\NC(=O)CSc1nc2ccccc2s1)c1ccco1` gave uPA generation -9.3%, Integrin act MD 0.6%, IL2 activator -0.5, Nrf2 activator 7.08µM* and 12-LOX inh -11.8%.
`N#C/C(=C\c1cc2ccccc2nc1N1CCOCC1)C(=O)Nc1ccc(N2CCOCC2)cc1` gave uPA generation 8.5%, Integrin act MD 21.4%, IL2 activator -3.5, Nrf2 activator -0.6% and 12-LOX inh -10.4%.
For N#CC1=C(N)Oc2c(oc(CO)cc2=O)C1c1ccsc1 (configuration not stated) the results were uPA generation 0.5%, Integrin act MD -7.2%, IL2 activator -0.6, Nrf2 activator -0.4% and 12-LOX inh inconclusive.
For CCc1cccc(CC)c1NC(=O)COC(=O)c1ccc2ccccc2n1 the results were 12-LOX inh 6.31µM*.
Screening Nc1ccc(Sc2cnn(-c3ccccc3)c(=O)c2Cl)cc1 returned uPA generation -3.2%, Integrin act MD -17.2%, IL2 activator 0.2, Nrf2 activator 15.8µM* and 12-LOX inh -13.2%.
`COc1ccc(CNC(=O)C2CCN(C(=O)c3ncn4c3COC(c3ccc(C)cc3)C4)CC2)cc1` (configuration not stated) gave 12-LOX inh 45.3%.
Screening O=C(Nc1ccc2[nH]c(=O)[nH]c2c1)c1ccc([N+](=O)[O-])o1 returned uPA generation -38.4%, Integrin act MD -29.0%, IL2 activator 1.8, Nrf2 activator 12.6µM* and 12-LOX inh -9.8%.
CCn1c(-c2ccc3ncccc3c2)n[nH]c1=S was read as uPA generation -1.3%, Integrin act MD 0.2%, IL2 activator -0.1, Nrf2 activator -0.1% and 12-LOX inh inconclusive.
`COc1ccc(S(=O)(=O)NC[C@H]2O[C@@H](CO)[C@@H](O)[C@H]2N2CCN(c3ccccn3)CC2)cc1` gave 12-LOX inh -0.3%.
For Cc1cc(CN2CCC3(CC(c4cccc(C(F)(F)F)c4)=NO3)C2)no1 (configuration not stated) the results were 12-LOX inh 0.8%[6.33 µM].
For COc1ccc(CCNC(=O)c2cnn(-c3ccccc3)c2-n2cccc2)c(OC)c1 the results were 12-LOX inh -11.3%.
`O=C(Nc1ccccc1)C(Cc1ccccc1)N1Cc2ccccc2C1=O` (configuration not stated) gave Nrf2 activator -1.3% and 12-LOX inh -14.1%.
`COCCN1CCCN(C(=O)c2ccc(F)c(F)c2)c2ccccc21` gave 12-LOX inh 44.7µM*.
`O=S(=O)(NC(=NC1CCCCC1)c1ccccc1)c1ccccc1` gave uPA generation 2.8%, Integrin act MD 0.0%, IL2 activator -0.1, Nrf2 activator -0.3% and 12-LOX inh 9.8%.
COCC(=O)NC1CCC12CCN(C(=O)c1ocnc1C)CC2 (configuration not stated) was read as 12-LOX inh 7.1%.
For O=[S+]1([O-])NC2(CCN(Cc3ccncc3)CC2)COc2ccccc21 the results were 12-LOX inh -8.8%[6.33 µM].
`Cn1c(SCc2ccccc2)nc2ccsc2c1=O` gave uPA generation 1.5%, Integrin act MD -22.0%, IL2 activator 0.7, Nrf2 activator 12.6µM* and 12-LOX inh -9.5%.
`CC(=O)NC(Nc1cc(C(F)(F)F)ccc1Cl)C(Cl)(Cl)Cl` (configuration not stated) gave 12-LOX inh -45.3%.
`CCOC(=O)c1c(NC(=O)/C=C/C(=O)O)sc(C)c1-c1ccc(Cl)cc1` gave uPA generation 8.91µM*, Integrin act MD 2.3%, IL2 activator 0.8, Nrf2 activator inconclusive and 12-LOX inh -13.5%.
Screening Cc1ccc(Nc2n[nH]c(=S)s2)cc1 returned Integrin act MD 12.2%, IL2 activator -2.1, Nrf2 activator 6.3% and 12-LOX inh 31.6µM*.
CCc1ccc2oc(=O)cc(-c3oc4ccccc4c3NC(=O)C3CC3)c2c1 was read as 12-LOX inh 7.94µM*.
`O=C(O)c1cccc(NC(=S)N/N=C/c2ccccc2OCc2ccc(Br)cc2)c1` gave uPA generation -3.3%, Integrin act MD 38.6%, IL2 activator -0.1, Nrf2 activator 4.2% and 12-LOX inh 15.8µM*.
`COc1cc(-c2nc3ccc(Cl)cn3c2Nc2ccc3c(c2)OCCO3)ccc1O` gave Nrf2 activator 20.4% and 12-LOX inh 7.94µM*.
For Cc1c(/C=C(/C#N)c2ccccn2)cc(C#N)n1C the results were 12-LOX inh 35.5µM*.
CN1/C(=C/c2cccc[n+]2CCO)Sc2ccccc21 was read as uPA generation 1.4%, Integrin act MD 41.8%, IL2 activator 2.2, Nrf2 activator 4.1% and 12-LOX inh 44.7µM*.
Screening Cc1ccc(NC(=O)NCc2nc3ccccc3n2C)cc1 returned uPA generation 2.3%, Integrin act MD 4.47µM*, IL2 activator -0.6, Nrf2 activator 0.2% and 12-LOX inh -11.1%.
For CCc1cc(=O)n(CC(=O)Nc2ccc(OC)cc2)c(-c2cccc(F)c2)n1 the results were 12-LOX inh 48.0%.
Screening CCCN(CC(=O)Nc1ccccc1OC)C(=O)c1cc(-c2ccccc2)nn1-c1ccccc1 returned uPA generation -0.6%, Integrin act MD 0.0%, IL2 activator -0.1, Nrf2 activator 4.2% and 12-LOX inh 44.7µM*.
Screening CCc1ccc(N(C(=O)c2snc(C(N)=O)c2N)C(C(=O)NC2CCCC2)c2ccco2)cc1 (configuration not stated) returned uPA generation 1.6%, Integrin act MD 2.51µM*, IL2 activator -0.7, Nrf2 activator 2.4% and 12-LOX inh -5.2%.
CS(=O)(=O)c1cccc(C(=O)N2CCCCC2)c1 was read as 12-LOX inh 22.7%.

High-throughput results (PubChem BioAssay)
